From PubChem BioAssay (NCATS)
Inconclusive results are not listed. Where a call stands in place of a potency, no number is given. Values without a mark were called inactive. Active and inactive are the calls of the source. Calls follow the shape of the dose curve; as a rule, active = well fitted curve in the direction sought with a large enough effect; inconclusive = small, poorly fitted or top-dose-only effect, or another doubt; inactive = no such curve, though single readings can be large; an effect the other way counts as inactive or inconclusive.

Assays:
[1] = biological target: Rap guanine nucleotide exchange factor 3 (Homo sapiens) (UniProt O95398); assay: Confirmatory qHTS for agonist of cAMP-regulated guanine nucleotide exchange factor 3 (EPAC1) (AID 1645881);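 also: EPAC1 catalysed release of BODIPY-GDP from Rap1B seen as fluorescence loss; nearly all actives have a fitted effect of over 75% in size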
[2] = biological target: Rap guanine nucleotide exchange factor 4 (Homo sapiens) (UniProt Q8WZA2); assay: Confirmatory qHTS for agonist of cAMP-regulated guanine nucleotide exchange factor 4 (EPAC2) (AID 1645884);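 also: nucleotide exchange releases bodipy-GDP from Rap1 and this lowers its fluorescence; nearly all actives have a fitted effect of over 65% in size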; also: potency is read from the fitted curve at half-maximal effect
[3] = biological target: Rap guanine nucleotide exchange factor 3 (Homo sapiens) (UniProt O95398); assay: Counterscreen qHTS for antagonist of cAMP-regulated guanine nucleotide exchange factor 3 (EPAC1) (AID 1645888);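 also: fluorescence loss as bound BODIPY-GDP is released from Rap1B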
Method in brief: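 Rap1B–BODIPY-GDP (250 nM) with 50 uM GDP; compounds pin-transferred to 9.74 nM–152 uM final (activator) or from 7.32 nM upwards (inhibitor). Fluorescence Ex/Em 480/540 nm read at 5 and 30 min, then after adding cAMP or buffer, at room temperature.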

Sequence of Rap guanine nucleotide exchange factor 4 (Homo sapiens) (Q8WZA2 whole entry, looked up): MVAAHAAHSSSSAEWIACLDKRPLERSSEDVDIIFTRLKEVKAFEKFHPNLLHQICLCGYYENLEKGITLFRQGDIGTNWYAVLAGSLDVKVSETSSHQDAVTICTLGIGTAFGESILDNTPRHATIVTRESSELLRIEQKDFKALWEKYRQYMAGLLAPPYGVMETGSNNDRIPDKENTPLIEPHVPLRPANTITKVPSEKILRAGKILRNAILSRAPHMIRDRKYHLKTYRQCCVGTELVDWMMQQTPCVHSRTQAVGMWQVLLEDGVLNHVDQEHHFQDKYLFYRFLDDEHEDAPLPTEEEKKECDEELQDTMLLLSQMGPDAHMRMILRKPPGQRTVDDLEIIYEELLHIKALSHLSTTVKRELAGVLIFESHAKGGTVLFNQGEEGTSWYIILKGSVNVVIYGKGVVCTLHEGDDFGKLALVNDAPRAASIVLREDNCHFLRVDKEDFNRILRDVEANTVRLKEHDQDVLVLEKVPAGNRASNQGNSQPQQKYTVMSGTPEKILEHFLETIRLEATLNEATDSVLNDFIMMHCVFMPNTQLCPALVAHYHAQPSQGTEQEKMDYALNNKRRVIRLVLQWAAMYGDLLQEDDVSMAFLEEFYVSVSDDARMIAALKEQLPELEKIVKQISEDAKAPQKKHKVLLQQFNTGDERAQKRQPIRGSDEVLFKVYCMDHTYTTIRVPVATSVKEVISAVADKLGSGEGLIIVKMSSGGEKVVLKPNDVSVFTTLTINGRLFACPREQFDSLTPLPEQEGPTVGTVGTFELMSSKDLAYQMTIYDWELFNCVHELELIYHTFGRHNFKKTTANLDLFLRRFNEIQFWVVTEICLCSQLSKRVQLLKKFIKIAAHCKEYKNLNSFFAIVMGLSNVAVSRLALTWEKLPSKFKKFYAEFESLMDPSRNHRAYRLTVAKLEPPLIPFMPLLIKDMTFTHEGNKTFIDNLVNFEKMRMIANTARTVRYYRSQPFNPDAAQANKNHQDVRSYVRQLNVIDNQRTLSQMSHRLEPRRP
Sequence of Rap guanine nucleotide exchange factor 3 (Homo sapiens) (O95398 whole entry, looked up): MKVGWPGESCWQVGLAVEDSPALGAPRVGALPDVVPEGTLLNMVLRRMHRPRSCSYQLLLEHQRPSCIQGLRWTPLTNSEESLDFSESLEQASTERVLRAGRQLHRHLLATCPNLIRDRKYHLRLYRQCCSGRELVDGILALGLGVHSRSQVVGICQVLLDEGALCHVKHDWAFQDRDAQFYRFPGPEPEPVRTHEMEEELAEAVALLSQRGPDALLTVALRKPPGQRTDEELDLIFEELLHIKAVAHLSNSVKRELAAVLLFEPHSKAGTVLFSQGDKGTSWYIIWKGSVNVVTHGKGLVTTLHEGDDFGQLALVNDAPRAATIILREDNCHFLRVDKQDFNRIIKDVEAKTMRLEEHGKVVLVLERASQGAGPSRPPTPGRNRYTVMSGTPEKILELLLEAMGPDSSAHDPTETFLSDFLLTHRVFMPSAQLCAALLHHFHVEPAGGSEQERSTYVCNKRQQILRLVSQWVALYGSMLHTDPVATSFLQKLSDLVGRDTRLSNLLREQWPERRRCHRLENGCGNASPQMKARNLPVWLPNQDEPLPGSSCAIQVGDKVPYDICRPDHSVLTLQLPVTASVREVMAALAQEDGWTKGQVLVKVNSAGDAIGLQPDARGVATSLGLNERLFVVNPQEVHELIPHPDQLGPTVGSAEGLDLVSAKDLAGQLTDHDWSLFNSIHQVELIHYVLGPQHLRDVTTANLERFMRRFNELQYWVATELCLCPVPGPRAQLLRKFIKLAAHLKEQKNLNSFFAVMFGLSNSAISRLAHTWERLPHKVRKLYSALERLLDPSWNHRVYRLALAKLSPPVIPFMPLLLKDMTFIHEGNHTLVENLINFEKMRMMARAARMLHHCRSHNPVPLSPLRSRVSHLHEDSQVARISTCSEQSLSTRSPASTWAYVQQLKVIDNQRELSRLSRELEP

Structure (SMILES)	Potency [1]	Potency [2]	Potency [3]	activation [2]	activity change, negative = inhibition [3]
CCOc1ccc(S(=O)(=O)Nc2nc3ccccc3nc2-n2ccc(=NC(=O)c3cccs3)cc2)cc1	inactive	inactive	inactive	–	–
CC(C)=CCc1c(O)ccc2c1OC(c1ccc(O)c(O)c1)CC2=O (configuration not stated)	inactive	inactive	inactive	–	–
CC(=O)NC(C)(c1ccccc1)c1nc(-c2cc(F)cc(F)c2)cs1 (configuration not stated)	inactive	inactive	inactive	–	–
Nc1ccc(C(=O)N2CCN(S(=O)(=O)c3ccc(Cl)s3)CC2)cc1[N+](=O)[O-]	inactive	inactive	inactive	–	–
CCOC(=O)C1=CCN(S(=O)(=O)c2ccccc2C)C1c1ccc(Cl)c(Cl)c1 (configuration not stated)	inactive	inactive	inactive	–	–
CN1CCc2nc3sc(C(=O)C45CC6CC(CC(C6)C4)C5)c(N)c3cc2C1	inactive	100 µM (active)	inactive	–	–
CCOC(=O)c1ccc(NC(=O)c2c(N)n(Cc3ccccc3)c(=O)[nH]c2=O)cc1	inactive	inactive	inactive	–	–
CCCCC1CC2=C(C(=O)OC(C)(C)O2)C(c2ccc(Cl)cc2)O1 (configuration not stated)	inactive	inactive	inactive	–	–
Cc1cc(NS(=O)(=O)c2ccc(NC(=S)NC(=O)/C=C/c3ccccc3)cc2)no1	inactive	–	–	1.85% [at 17.1 µM, percent relative to cAMP agonist control]	-2.1% [at 30.8 µM]
COc1cc(/C=C/C(=O)c2ccc3c(c2)OCCO3)cc(Br)c1OCC(=O)N(C)C	inactive	inactive	inactive	–	–
Cc1cc(NC(=O)CS(=O)(=O)c2cn(Cc3cccc(Br)c3)c3ccccc23)no1	inactive	inactive	inactive	–	–
CC(=O)NC(c1ccccc1)c1c(O)ccc2ccccc12 (configuration not stated)	inactive	–	–	2.11% [at 17.1 µM, percent relative to cAMP agonist control]	-4.37% [at 30.8 µM]
Cc1ccc(CN(Cc2ccco2)C(=O)c2ccccc2Br)o1	inactive	inactive	inactive	–	–
CCCCOC(=O)CCn1c(=S)oc2ccccc21	inactive	inactive	inactive	–	–
CCCN(CC(=O)Nc1ccccc1C)C(=O)C1CCN(c2ncnc3sc(C)c(C)c23)CC1	inactive	inactive	inactive	–	–
O=C1NC[C@H](Cc2ccc(O)cc2)N(C[C@@H]2CCCN2C[C@H](Cc2ccc(O)cc2)N2C[C@H](Cc3ccccc3)N(CC3CCCCCC3)C(=O)C2=O)C1=O	inactive	inactive	inactive	–	–
Cc1ccc(S(=O)(=O)Oc2cccc(/C=N/Nc3ccc(C(=O)O)cc3)c2)cc1	inactive	inactive	inactive	–	–
COc1ccc(CCN2C(=O)CSC2=Nc2ccc(C(C)C)cc2)cc1OC	inactive	inactive	inactive	–	–
Cc1cc2c(C)nc(N/N=C/c3ccc(F)cc3)nc2o1	inactive	inactive	inactive	–	–
